Compounds with a hit are over-represented: about 1.1% of the library has one in this group of screens.
DSG3 Ab inh = blocks pemphigus antibody binding to human desmoglein-3. P32926. DSG3-coupled beads, scFv-anti-DSG3-GFP binding, flow cytometry; stronger effect = lower value. binding (percent of control), % at 10 µM. hit rate 0.48% among 310,000. AID 588358;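 active = binding more than 3 SD below its plate's average and above zero; inconclusive = below that plate limit but binding exactly zero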
NTR1 ag = NTR1 (human) agonism; P30989; NTR1-U2OS beta-arrestin-GFP spot imaging, agonist mode; activation, % at 20 µM; hit rate 0.17% among 330,000; AID 493036;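 active = activation at or above 40% of the spot to cytoplasm intensity ratio, with at least 20 cells analyzed; inconclusive = wells under 20 cells, flagged as cytotoxic or low count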;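 also: 0% = DMSO without peptide and 100% = 100 nM NTR1 peptide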
VLA-4 inh = inhibition in a human VLA-4 binding assay; P13612; VLA-4 expressing cells, ligand binding flow cytometry; inhibition, % (about 7 µM as worked out from the volumes in the protocol); hit rate 0.2% among 330,000; in the data active = inhibition above about 50%
AI-2 QS mod = Vibrio harveyi AI-2 quorum sensing modulation | Vibrio harveyi JMH597 AI-2 luminescence/OD600 ratio, 9 h; stronger effect = lower value; strain lacks LuxN and CqsS sensors; 0 = neutral-control median | activity change, % at 7.5 µM | hit rate 0.4% among 300,000; in the data active = activity change below about -75%, passing the limit was not always enough; inconclusive = no clear call, values can overlap the other calls;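 also: luminescence divided by OD600 gain over 9 h not by final OD600 alone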
NTR1 ag confirm = confirmation of agonists of human NTR1 | activation, % at 20 µM | NTR1-U2OS beta-arrestin-GFP translocation imaging | AID 504550 | shares compounds with NTR1 ag | hit rate 38% among 480;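 active = mean activation at 20 µM of at least 40%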;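 also: 0% = DMSO without peptide and 100% = 100 nM NTR1 peptide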
* marks the source's active call; other numbers are inactive results; u = inconclusive; x = no result shown.

SMILES | DSG3 Ab inh | NTR1 ag | VLA-4 inh | AI-2 QS mod | NTR1 ag confirm
CCCC(=O)Nc1nnc(SCC(=O)NCc2ccco2)s1 | 109.8 | -0.2 | 0.0 | 13.5 | x
Cc1ccc(CNC(=O)CSc2ccsc2[N+](=O)[O-])cc1 | 83.2 | 0.8 | -2.3 | -6.9 | x
CCCn1c(N)cc(=O)n(CCC)c1=O | 94.3 | 0.1 | 20.7 | 37.1 | x
CCCCNc1c(-c2ccc(OC)c(SC(C)CC)c2)nc2ccc(C)cn12 (stereo unspecified) | 103.0 | 51.0* | -25.1 | x | 72.1*
CC1(C)CC(=O)C=C(c2n[nH]nc2-c2ccc(F)c(F)c2)C1 | 99.4 | x | x | x | x
COc1ccccc1/C=C\C=N\n1c(-c2ccc(Cl)cc2)n[nH]c1=S | 129.9 | 48.6* | 3.1 | 18.2 | 9.4
O=C(/C=C/c1ccccc1F)c1cccc([N+](=O)[O-])c1 | 88.7 | 41.6* | 21.8 | 5.1 | 61.3*
COc1cc(CNCCc2ccccc2)cc(Cl)c1OCc1ccccc1 | 106.4 | 61.2* | 8.5 | 10.8 | 6.2
COc1cc(OC)cc(-c2c(-c3cccs3)c3cc(-c4ccn[nH]4)ccc3n2C)c1 | 102.0 | 8.3 | 5.3 | x | x
COC(=O)/C=C/C(=O)Nc1cccnc1 | 105.0 | -1.8 | 4.4 | -70.9 | x
C[C@@H](NC(=O)c1[nH]cnc1C(=O)Nc1cccc(Cl)c1)c1ccccc1 | 101.3 | 45.0* | 21.5 | x | 21.5
Cc1ccc(NC(=O)COC(=O)C(NS(=O)(=O)c2ccc(Cl)cc2)C(C)O)cc1C (stereo unspecified) | 97.4 | 0.1 | -3.7 | 12.4 | x
C/C(=N/Nc1cc(-c2ccccc2)nc(-c2ccccc2)n1)c1ccc(O)cc1 | 112.2 | 53.5* | 11.0 | 25.7 | 46.0*
CC(C)C[C@H](N)c1nnc(SCC(=O)Nc2ccc(Br)cc2)o1 | x | -0.3 | 5.4 | 2.2 | x
C=C(C)COc1ccc(-c2nc(N)ncc2-c2ccc(Cl)cc2)c(O)c1 | 102.6 | 69.5* | 16.3 | 8.6 | 25.8
CC(=O)Nc1ccc(S(=O)(=O)Nc2nnc(C(C)(C)C)s2)cc1 | 88.4 | 0.2 | 8.7 | -4.3 | x
COc1ccc(/C=N/NC(=O)c2ccc(Cn3cc([N+](=O)[O-])cn3)o2)c(OC)c1C | 95.7 | 0.0 | 2.9 | 29.2 | x
COc1cccc(-c2noc(Cn3nc(C)c([N+](=O)[O-])c3C)n2)c1 | 96.2 | 0.4 | 0.4 | -10.6 | x
CC(C)c1nnc(NC(=O)CCC2CCCCC2)s1 | 115.2 | 40.8* | 0.0 | 32.6 | 32.8
Cc1cccc(OCc2n(CC(=O)OC3CC(C)CCC3C(C)C)c3ccccc3[n+]2C)c1 (stereo unspecified) | 102.2 | 92.5* | 12.0 | 36.9 | 101.0*
CCCn1c(=O)c(C(=O)Nc2ccccc2N)c(O)c2ccccc21 | 101.8 | x | x | x | x
O=C(CN1c2cccc3cccc(c23)S1(=O)=O)Nc1c(F)c(F)c(F)c(F)c1F | x | -0.3 | 8.8 | x | x
OCCNc1nc(Nc2ccccc2Oc2ccccc2)nc(N2CCCC2)n1 | 96.3 | 46.2* | 0.8 | 7.7 | 32.2
COc1ccc(OCCn2cnc(Cl)c2Cl)cc1 | 99.2 | 0.3 | x | -1.9 | x
Cc1cc(NC(=O)CN2C(=O)NC(C)(c3ccccc3)C2=O)no1 (stereo unspecified) | 109.7 | 1.9 | 6.6 | -37.7 | x
SMILES | DSG3 Ab inh | NTR1 ag | VLA-4 inh | AI-2 QS mod | NTR1 ag confirm
COc1cc(C(=O)Oc2cccc(C(=S)N3CCOCC3)c2)cc(OC)c1OC | 102.7 | 0.7 | -2.4 | 5.1 | x
COC(=O)CN1C(=O)C2(C(C#N)=C(N)Oc3n[nH]c(-c4cccs4)c32)c2ccccc21 (stereo unspecified) | 99.3 | 53.4* | -0.3 | 5.5 | -2.8
C[C@@H](NC(=O)c1[nH]cnc1C(=O)Nc1ccc(Cl)cc1)c1ccccc1 | 104.5 | 44.4* | 16.2 | x | 53.5*
NC(c1ccncc1)c1ccc(Cl)cc1 (stereo unspecified) | 92.3 | x | x | x | x
C[C@H](NC(=O)c1[nH]cnc1C(=O)Nc1cccc(Cl)c1)c1ccccc1 | 99.5 | 51.7* | 1.3 | x | 46.1*
CN(Cc1c(C(=O)N/N=C/c2cccc(Cl)c2)nnn1-c1nonc1N)c1ccccc1 | 109.9 | 11.4 | 5.1 | 17.9 | x
O=C(NCc1cccnc1)C1C2C=CC(C2)C1C(=O)Nc1cccc(C(F)(F)F)c1 (stereo unspecified) | 95.9 | x | x | x | x
Cn1ncc2c(Nc3cccc(Cl)c3)nc(Nc3cccc(Cl)c3)nc21 | 98.0 | 63.8* | 13.7 | 31.4 | 28.9
COc1ccc(-c2csc(N3CCN(c4cc(C)nc5ccccc45)CC3)n2)cc1OC | x | 43.9* | 12.3 | 20.1 | 41.5*
O=C(Oc1ccc(=O)[nH]n1)c1ccccc1 | 103.0 | x | x | x | x
COc1cccc(-c2sc3ccc(OC)cc3c2-c2ccc(O)cc2)c1 | x | 24.8 | 5.7 | x | x
Cc1cc(C(=O)N2CCN(c3ncccn3)CC2)sc1-c1ccccc1 | 97.0 | 4.8 | 1.5 | 3.8 | x
Cn1c(O)c(N=NC(=O)c2ccccc2O)c2ccccc21 | 104.7 | 5.7 | -5.4 | 2.5 | x
Cc1ccc2[nH]c3c(N4CCN(Cc5ccccc5)CC4)ncnc3c2c1 | 107.9 | 43.3* | -6.2 | 41.8 | 22.3
Cc1ccc2c(c1)[nH]c1c(N3CCN(Cc4ccccc4)CC3)ncnc12 | 121.6 | 56.2* | -10.7 | 28.1 | 7.7
CCCCOc1ccc2c(c1)C(=O)c1cc(O)ccc1-2 | 100.8 | 40.6* | 2.5 | u | 9.2
CCc1ccc(/C(C)=N/NC(=O)CNC(=O)/C=C/c2ccccc2OC)cc1 | x | 1.8 | -1.9 | 20.6 | x
Cc1ccc(NC(c2ccccc2)c2nc3ccccc3[nH]c2=O)cc1 (stereo unspecified) | 92.6 | 40.2* | 5.4 | 58.6 | 8.0
CCOc1ccccc1C(=O)OCC(=O)Nc1cc(S(=O)(=O)N2CCOCC2)ccc1C | 82.9 | -2.2 | -6.2 | x | x
Oc1ccccc1CNc1cnc2ccccc2c1 | 98.5 | 2.2 | 4.7 | 11.6 | x
FC(F)Sc1ccc(NC(=S)NC(c2ccccc2)c2ccccc2)cc1 | 100.6 | 40.8* | 16.5 | 13.9 | -0.4
COC(=O)c1cc(C)sc1NC(=O)CSc1ncccn1 | 103.4 | -0.2 | -0.1 | 2.8 | x
Cc1ccc(-n2nnc3c(=O)oc4ccccc4c32)cc1 | 97.2 | 57.7* | 13.6 | 11.5 | 19.8
O=C(CNC(=O)Cc1ccccc1)N=Nc1c(O)[nH]c2ccccc12 | x | -0.5 | 3.8 | x | x
Cc1ccc(NS(=O)(=O)c2ccc(Cl)c(NC(=S)NC(=O)C3CCCCC3)c2)cc1Cl | 102.2 | 54.9* | 7.7 | 3.6 | 16.9
COc1ccccc1N(C)S(=O)(=O)c1ccc(C)c(C(=O)NCc2ccccn2)c1 | 102.7 | 2.6 | -2.9 | x | x
CC(C)c1nnc(NC(=O)c2ccc3ccccc3c2)s1 | 97.0 | 44.6* | 13.9 | 17.3 | 20.6

Screens: PubChem, several laboratories
